This passage reports composite z-score and z-score results from PubChem BioAssay.

The test system of test [1] is Human papillomavirus type 1a protein E7 (residues 44-93). Kind of test: HPV1a E7 fragment binders on microarrays, primary screen, biochemical, small-molecule microarray, residues 44-93, 635 nm fluorescence (AID 1108).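 Also: E7 fragment applied at 1 µg/mL in TBST for 1 h at 4 C; score combines spot fluorescence with its signal to noise ratio.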 Particulars: small-molecule microarray binding, fluorescence 635 nm; higher = more signal.
Test [2] can be described thus: modulators of HCV replicon luciferase signal, primary screen, HCV replication inhibitor project, Huh7 cells, luciferase reporter (AID 1109).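 Also: huh7 hepatoma cells harbouring a luciferase neomycin HCV replicon reporter; luciferase luminescence as measure of HCV replicon replication; test concentration not given here.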 Particulars: 48 h, higher = more signal. In general terms: In antiviral work, replicon cells carry a viral genome segment that copies itself.
For test [3], the target named is Left-right determination factor 2 (Homo sapiens) (UniProt O00292). In words: LEFTY2 binders on small-molecule microarrays, primary screen, biochemical, small-molecule microarray, 635 nm fluorescence scan (AID 1110). Particulars: LEFTY2 binding, higher = more signal.
Chain of Left-right determination factor 2 (Homo sapiens) (O00292 whole entry, looked up): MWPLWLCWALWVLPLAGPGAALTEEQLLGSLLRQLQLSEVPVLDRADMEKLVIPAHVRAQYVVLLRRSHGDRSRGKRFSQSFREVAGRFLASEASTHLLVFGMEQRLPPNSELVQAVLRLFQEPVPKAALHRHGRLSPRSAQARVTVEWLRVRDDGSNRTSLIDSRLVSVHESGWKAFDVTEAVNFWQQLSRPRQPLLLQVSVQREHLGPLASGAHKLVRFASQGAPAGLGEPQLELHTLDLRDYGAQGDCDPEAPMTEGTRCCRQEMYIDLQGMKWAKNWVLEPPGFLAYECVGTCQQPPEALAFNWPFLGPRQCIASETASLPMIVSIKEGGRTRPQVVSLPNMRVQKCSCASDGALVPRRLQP
Test [4] concerns the target Calmodulin-1 (Homo sapiens) (UniProt P0DP23). In words: CALM1 binders on microarrays, EGTA buffer, profiling panel, biochemical, small-molecule microarray, Cy5-labelled CALM1 (AID 1111).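 Also: labelled calmodulin applied in Tris saline Tween buffer holding calcium plus EGTA and DTT.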 To be noted: Cy5-CALM1 binding fluorescence, higher = more signal.
Test [5] shares this target. Kind of test: calcium-bound CALM1 binders on microarrays, profiling panel, artefact control for SMM control-protein annotation, biochemical, small-molecule microarray, Cy5-labelled CALM1, plus calcium (AID 1112).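 Also: score merges spot fluorescence with signal to noise from triplicate slides.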 Particulars: Cy5-CALM1 binding fluorescence, higher = more signal.
Test [6] can be described thus: small-molecule microarray binders of probe aWnt5a, primary screen, biochemical, biotinylated probe, 635/667 nm fluorescence (AID 1113).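 Also: score merges 667 nm fluorescence intensity with signal-to-noise per printed feature.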 To be noted: higher = more signal.
Test [7] is described as follows: small-molecule microarray binders of probe aShh, primary screen, biochemical, biotinylated probe, 635/667 nm fluorescence (AID 1114).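 Also: probe is biotin-labelled aShh protein from a stem cell growth factor screen; measures binding of labelled protein to compounds printed on the slide; score merges feature fluorescence at 667 nm with signal-to-noise.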 To be noted: higher = more signal.
Test [8] in a line: small-molecule microarray binders of probe aNog, primary screen, biochemical, biotinylated probe, 635/667 nm fluorescence (AID 1115).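 Also: probe is biotinylated aNog protein used at 0.15 µg/mL for 1 h at 4 C; z-score combines 667 nm fluorescence of each spot with its signal to noise.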 To be noted: higher = more signal.
The target in test [9] is Torsin-1A-interacting protein 1 (Homo sapiens) (UniProt Q5JTV8). Kind of test: LAP1 binders from COS7 cell lysate, primary screen, small-molecule microarray, 635/667 nm fluorescence (AID 1116). To be noted: COS7-hLAP1 lysate binding, 635 nm fluorescence, higher = more signal.
Chain of Torsin-1A-interacting protein 1 (Homo sapiens) (Q5JTV8 whole entry, looked up): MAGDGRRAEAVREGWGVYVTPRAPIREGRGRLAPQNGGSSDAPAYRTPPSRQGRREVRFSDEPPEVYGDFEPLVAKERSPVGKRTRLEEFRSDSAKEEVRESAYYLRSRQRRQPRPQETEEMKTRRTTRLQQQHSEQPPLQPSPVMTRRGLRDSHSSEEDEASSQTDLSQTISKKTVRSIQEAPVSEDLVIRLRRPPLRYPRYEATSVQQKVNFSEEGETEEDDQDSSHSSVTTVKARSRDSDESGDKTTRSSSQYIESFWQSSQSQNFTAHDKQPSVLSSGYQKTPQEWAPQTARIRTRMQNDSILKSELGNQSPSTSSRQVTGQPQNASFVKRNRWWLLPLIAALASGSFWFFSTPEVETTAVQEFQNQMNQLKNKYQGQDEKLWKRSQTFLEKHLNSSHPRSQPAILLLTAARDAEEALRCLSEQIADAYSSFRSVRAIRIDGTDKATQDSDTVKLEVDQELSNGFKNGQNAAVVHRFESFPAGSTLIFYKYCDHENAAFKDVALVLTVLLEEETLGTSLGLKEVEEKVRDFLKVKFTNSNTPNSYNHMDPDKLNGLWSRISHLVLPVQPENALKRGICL
The target in test [10] is Alpha-bungarotoxin (Bungarus multicinctus) (UniProt P60615). Kind of test: alpha-bungarotoxin binders on microarray, profiling panel, artefact control for SMM control protein annotation, biochemical, small-molecule microarray, Alexa647 label, 635/667 nm fluorescence (AID 1117). To be noted: alpha-BTX-A647 binding fluorescence, higher = more signal.
Chain of Alpha-bungarotoxin (Bungarus multicinctus) (P60615 whole entry, looked up): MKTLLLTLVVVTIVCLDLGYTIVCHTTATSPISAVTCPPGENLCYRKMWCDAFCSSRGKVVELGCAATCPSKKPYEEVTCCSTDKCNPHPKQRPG

For the compound `CCCC[C@@H]1C[C@H]1[C@@H](NS(=O)(=O)c1cccc2cccnc12)c1ccc(-c2ccccc2)cc1`, the composite z-score in [1] was 0.97; in [3], -0.732; in test [4] it was 0.691; in [5], 1.23; in test [6], 0.138; in test [7], -0.01. Moreover, the composite z-score in test [8] turned out to be 1.31; in [9], 0.0258; in [10] it was 0.231. In addition, the z-score in test [2] was -0.122.
Regarding `CC(=O)OC[C@H]1O[C@H](CCON=C[C@@H](C)[C@H](OCc2ccccc2)C(C)C)C=C[C@@H]1OC(C)=O`, the composite z-score in [1] was 0.837; in test [3], 0.646; in test [4] it was -0.501; in test [5], -0.911; in test [6], 0.0181; in [7] it was -0.214. For the same compound, the results for the composite z-score in test [8], in test [9] and in test [10] were -0.215, 0.619 and 0.13, respectively. The z-score in [2] was -0.461.
As for `CCc1cccc(NC(=O)O[C@H]2[C@H](OC(=O)Nc3ccc4c(c3)OCO4)[C@@H](OC(=O)Nc3ccc4c(c3)OCO4)[C@@H](OC)O[C@@H]2CO)c1`, the composite z-score in test [1] was 1.4; in test [3] it was 0.645; in [4], 0.779; in [5], -1.12; in test [6], 0.0136; in [7], 0.214. The composite z-score in test [8] was -0.229; in test [9] it was 0.577; in test [10] it was 0.545. Also, the z-score in test [2] was -0.717.
As for `COCCCNC(=O)[C@@]1(Sc2ccc(C)cc2)CC(=O)N(Cc2ccccc2)[C@@H]1c1ccc(CO)cc1I`, the composite z-score in test [1] is 0.362; in test [3] it was -1.54; in test [4] it was -1.11; in [5] it was 0.214; in test [6] it was -0.0928; in test [7], -0.0362. The composite z-score in test [8] was -0.176; in test [9], 1.5; in [10], 1.23. The z-score in [2] was -2.02.
On to `CC(C)CON=C1C[C@@H](O)[C@@H](O)[C@@H]2[C@@H]3C(=O)N([C@@H](C)c4ccccc4)C(=O)[C@@H]3CC[C@H]12`, for which the composite z-score in test [1] was 1.36; in test [3] it was 0.756; in test [4] it was 0.336; in test [5], -0.351; in [6] it was -0.124; in [7] it was -0.0011. Moreover, the results for the composite z-score in test [8], in [9] and in test [10] were -0.0308, 0.619 and 0.922, respectively. For the same compound, the z-score in test [2] worked out at 0.775.
For the compound `c1ccc(C2NCCc3c2[nH]c2ccccc32)cc1` (stereo not given), the composite z-score in [1] was -0.571; in test [3], 0.106; in [4] it was -0.387; in [5] it was -0.951; in test [6] it was -0.124; in test [7], -0.147. Moreover, the values for the composite z-score in [8], in [9] and in [10] were 0.183, 0.446 and 0.128, respectively. The z-score in test [2] was -3.13.
In the case of `Cc1cc2c(c(=O)o1)[C@H](O)[C@H]1O[C@H]1C2=O`, the composite z-score in [1] is -1.5; in [3], 0.761; in [4], -0.766; in [5], -1.38; in test [6] it was -0.208; in test [7], 0.0048. The composite z-score in [8] is -0.359; in [9] it was 0.17; in test [10] it was 0.0658. The z-score in test [2] is -2.16.
`CN1C(=O)[C@@]2(CCC(=O)OC(C)(C)C)N=C(c3ccc(OCCCO)cc3)O[C@H]2c2ccccc21`: the composite z-score in test [1] was 1.29; in test [3], -0.057; in test [4] it was 0.878; in test [5] it was -0.304; in test [6], -0.096; in [7], 0.137. Further, the composite z-score is -0.539 in test [8], 0.558 in test [9] and 0.721 in test [10]. Further, the z-score in test [2] was -2.9.
For `Cc1ccc(S[C@]2(C(=O)NCC(F)(F)F)CC(=O)N(Cc3ccccc3Cl)[C@@H]2c2ccc(CO)cc2I)cc1`, the composite z-score in test [1] is 0.859; in test [3], -0.692; in test [4], -0.391; in [5], -0.0928; in test [6], -0.12; in test [7] it was -0.0035. Moreover, the composite z-score in test [8] was -0.383; in [9], -0.373; in [10], 2.06. Also, the z-score in [2] is -1.16.
As for `CCOC(=O)[C@H](Cc1ccccc1)NC(=O)CCC1CC(OC(=O)NCc2ccc3c(c2)OCO3)CC2(CCCC(COC(=O)NCC(c3ccccc3)c3ccccc3)O2)O1` (stereo not given in full), the composite z-score was 1.39 in test [1]; 0.45 in [3]; -0.198 in [4]; -0.0205 in [5]; -0.175 in test [6]; 0.0723 in [7]. The composite z-score in test [8] is -0.233; in test [9], 0.313; in test [10], 0.363. The compound further returned a z-score in test [2] of 0.529.
Regarding `[N-]=[N+]=Nc1ccccc1C[C@@]1(C(N)=O)N=C(c2ccc(OCCCO)cc2)O[C@@H]1c1ccccc1`, the composite z-score in [1] was 0.692; in [3], -1.09; in [4], 1.7; in [5] it was 0.824; in test [6], -0.0445; in test [7], 0.456. For the same compound, the composite z-score came out at 0.662 in test [8], 1.26 in test [9] and 0.546 in test [10]. Also, in test [2], the z-score is -2.38.
For `CCOC(=O)CCN1C(=O)[C@H]2[C@H]3[C@H](O)[C@H](O)CC(=NNC(=O)OCc4ccc(OC)cc4)[C@@H]3CC[C@H]2C1=O`, the composite z-score in test [1] was -0.75; in [3], 0.554; in test [4], 0.715; in test [5] it was -0.0636; in [6], -0.124; in test [7] it was -0.323. Also, the composite z-score is -0.118 in [8], 0.94 in [9] and 1.21 in [10]. The z-score in test [2] was -0.552.
